# Screening results as filed in PubChem BioAssay.
# PPARg SRC-1 ag: PPARgamma agonists recruiting SRC-1 coactivator, primary screen, biochemical | Peroxisome proliferator-activated receptor gamma (Homo sapiens), P37231 | PPARgamma-SRC-1 coactivator recruitment biochemical assay | activation, % at 8 µM | 200,000 tested, 0.41% active | AID 631, 2007; in the data active = activation above about 19%
# Target sequence (P37231 whole entry, looked up): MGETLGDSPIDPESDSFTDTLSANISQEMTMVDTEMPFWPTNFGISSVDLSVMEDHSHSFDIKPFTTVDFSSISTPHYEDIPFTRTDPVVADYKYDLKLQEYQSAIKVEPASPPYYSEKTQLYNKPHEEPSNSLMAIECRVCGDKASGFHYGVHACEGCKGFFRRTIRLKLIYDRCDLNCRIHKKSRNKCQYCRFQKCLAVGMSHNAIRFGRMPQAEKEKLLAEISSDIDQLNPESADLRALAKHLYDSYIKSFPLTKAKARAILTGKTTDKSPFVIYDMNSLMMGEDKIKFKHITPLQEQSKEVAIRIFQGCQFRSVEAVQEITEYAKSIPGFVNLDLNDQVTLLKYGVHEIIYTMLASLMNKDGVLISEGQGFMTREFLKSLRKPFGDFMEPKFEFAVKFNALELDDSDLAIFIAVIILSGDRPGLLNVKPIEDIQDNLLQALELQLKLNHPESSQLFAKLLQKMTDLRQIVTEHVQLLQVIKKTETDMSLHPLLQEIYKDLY
# SRC2 TRFRET art: TR-FRET signal artefacts, primary screen, artefact control for PPARgamma SRC-2 agonist project, biochemical; TR-FRET artefact counter-screen; hits give high values; 200,000 tested, 0.4% active; TR-FRET ratio at 8 µM
# PPARg SRC-3 ag: PPARgamma agonists recruiting SRC-3 coactivator, primary screen, biochemical | Peroxisome proliferator-activated receptor gamma (Homo sapiens), P37231 | biochemical PPARgamma/SRC-3 coactivator recruitment assay | activation, % at 8 µM | 200,000 tested, 0.26% active; in the data active = activation above about 23%
# SRC3 TRFRET art: TR-FRET detection interference compounds, artefact control for PPARgamma SRC-3 recruitment agonists, biochemical, TR-FRET ratio. 99,000 tested, 0.39% active. AID 1048, 2008. TR-FRET artefact counter-screen, PPARgamma/SRC-3 format; hits give high values. TR-FRET ratio at 8 µM
# SRC1 TRFRET art: TR-FRET detection interference compounds, primary screen, artefact control for PPARgamma SRC-1 recruitment agonists, biochemical, TR-FRET emission ratio; TR-FRET detection artefact counter-screen; hits give high values; TR-FRET ratio at 8 µM; 99,000 tested, 0.34% active; AID 1051, 2008; in the data active = TR-FRET ratio above about 2300
# PPARg SRC2 recr: agonists of PPARg-SRC-2 recruitment, primary screen, biochemical, HTS; PPARgamma LBD-SRC-2 recruitment; activation, % at 8 µM; 200,000 tested, 0.34% active; in the data active = activation above about 22%
# A number is an active result; 0 = inactive; - = no result shown. A selection: hits, their analogues and other compounds. The true share with any hit is near 0.9%. Rule as the data show it, unless noted: active = TR-FRET ratio above about 2000; inactive = the rest.
SMILES,PPARg SRC-1 ag,SRC2 TRFRET art,PPARg SRC-3 ag,SRC3 TRFRET art,SRC1 TRFRET art,PPARg SRC2 recr
O=C(Nc1cccc(S(=O)(=O)NC2=NCCCCC2)c1)c1cc(-c2ccc(Cl)cc2)nc2ccccc12,0,0,0,2132,0,0
CCc1cc(C(=O)COc2ccccc2F)c(O)cc1O,0,0,0,-,-,0
O=C(Nc1ccc2c(c1)OCCO2)c1cc2sccc2n1Cc1ccccc1,0,1989,0,-,-,0
COC(=O)c1cc2ccccn2c2c(C(=O)OC)c(C(=O)OC)cc1-2,0,0,0,-,-,0
Cc1ccc(C2=NNC(=O)C(P(=O)(c3ccccc3)c3ccccc3)C2)cc1 (configuration not stated),0,0,0,0,0,0
CC(=O)Nc1ccc(S(=O)(=O)NCc2ccc3c(c2)cc(C)n3C)cc1,0,0,0,-,-,0
Cn1cc(/C=N/n2cnc3sc4c(c3c2=O)CCCC4)c2ccccc21,0,1972,0,-,-,0
COc1cccc(C2=NCCc3cc4c(cc32)OCO4)c1OC,0,0,0,0,0,0
NC(=O)[C@@H]1CCCNc2c(I)cc([N+](=O)[O-])cc2C(=O)N[C@@H](CO)C(=O)NCC(=O)N1,0,0,0,0,0,0
Cc1[nH]c2ccccc2c1C(=O)C(=O)NCCOc1ccccc1,0,0,0,0,0,24
Cc1c(C(=O)OCC(=O)c2ccc3c(c2)OCCO3)oc2ccccc12,0,2066,0,-,-,0
Cc1ccc(C)c(S(=O)(=O)N2CCN(CC(=O)Nc3sccc3C#N)CC2)c1,0,0,0,2054,0,0
COc1ccc(/C=C\C(=O)NCc2ccc3c(c2)cc(C)n3C)cc1OC,0,0,0,2112,0,0
Cc1ccc2cc(C#N)c(NCc3ccccc3)nc2c1,0,0,0,2317,2504,0
Cc1cccc(C)c1NC(=S)Nc1c(C)n(C)n(-c2ccccc2)c1=O,26,0,0,0,0,0
O=C(O)CCCC(=O)Nc1cc([N+](=O)[O-])ccc1O,22,0,0,0,0,0
CCOc1ccc(-n2nc3c(=O)[nH]nc(C)c3c2C)cc1,0,0,0,0,0,0
COCCNC(=O)/C(C#N)=C/C=C/c1ccccc1[N+](=O)[O-],0,0,0,0,0,0
CC(=O)c1sc(NC(=O)c2ccc(C(C)(C)C)cc2)nc1C,0,1990,0,2151,0,0
S=C(c1ccc(-c2ccc(Cl)cc2)o1)N1CCCCC1,0,0,0,-,-,0
CC(C)(O)C#Cc1ccc(CN2CCN(C3CCCCC3)C(CCO)C2)cc1 (configuration not stated),24.3,0,0,0,2568,0
COc1ccc(C2CC(c3cccs3)=NN2C(=O)COC(=O)c2cncc(Br)c2)cc1OC (configuration not stated),0,0,0,2284,0,0
Cc1onc(-c2c(F)cccc2Cl)c1C(=O)Nc1nnc(C2CC2)s1,0,0,0,-,-,0
NC(=O)CSc1nc2scc(-c3ccco3)c2c(=O)n1-c1ccccc1,0,0,0,-,-,0
CCn1c(SCC(=O)NC2CCCCC2)nnc1-c1cccs1,0,0,0,-,-,0
SMILES,PPARg SRC-1 ag,SRC2 TRFRET art,PPARg SRC-3 ag,SRC3 TRFRET art,SRC1 TRFRET art,PPARg SRC2 recr
CCOC(=O)c1c(C)[nH]c(C(=O)COC(=O)CNC(=O)C2CCCCC2)c1C,0,0,28.8,-,-,0
Cc1cccc2c(C(=O)Nn3cnnc3)cc(-c3ccccc3Cl)nc12,0,0,0,0,0,0
CC1=C(C(=O)OCC2CCCO2)C(c2coc3ccccc3c2=O)C2=C(CCCC2=O)N1 (configuration not stated),0,0,0,0,0,0
Cc1ccc(-c2n[nH]c(=S)n2-c2ccccc2)cc1,0,0,0,-,-,0
O=C(O)CCCC(=O)N1CCc2cc(S(=O)(=O)NCc3ccc(F)cc3)ccc21,0,0,0,0,0,0
O=C(CCSCc1ccccc1Cl)NCc1cccs1,28,0,0,0,2618,0
N#Cc1c(N)sc(=S)c2c1CCCC2,0,2023,0,-,-,0
COc1ccc(-c2noc(Cc3cccs3)n2)cc1,0,0,0,-,-,0
